# LGR2 antag = inhibitors of bursicon-induced Drosophila LGR2 receptor cAMP signaling | HEK293 LGR2, CRE-luciferase, bursicon-stimulated, 4 h | inhibition, % at 9.99 µM | 380,000 compounds, 0.35% hits | AID 720647;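 active = drop in luminescence signal, shown as inhibition above about 50% in the replicate tests, limit read from the data, passing the limit was not always enough; inconclusive = probably only some replicates passing the limit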;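 note: agonist challenge used bursicon conditioned medium at about half maximal strength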
# PAX8 reporter = PAX8 transcriptional activity inhibition; RMG-I TPO-luciferase reporter, SteadyGlo, 24 h; inhibition, % at 12.6 µM; 360,000 compounds, 1.2% hits; AID 652154;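 active = mean replicate inhibition at least 60% with every replicate also reaching 60%; inconclusive = only one of the two criteria is met; inactive = mean below 60% and not all replicates reaching 60%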;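 note: luciferase light reporting Pax8 driven TPO promoter activity; plate controls were median of neutral control wells for no effect and mitoxantrone controls for full effect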
# EWS-Fli block = blocks EWS/Fli oncoprotein-driven transcription | A673 NR0B1-luciferase reporter, viability-normalised | inhibition, % at 12.6 µM | 350,000 compounds, 0.67% hits | AID 651661;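 active = mean inhibition of at least 50% after viability correction, with every replicate also passing that limit; inconclusive = mean reaches 50% but only one of two replicates passes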;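 note: firefly luciferase signal divided by Alamar Blue viability fluorescence both relative to DMSO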
# LMP1 NFkB inh = inhibitors of Epstein-Barr LMP1-induced NF-kappaB reporter. AID 504558. 350,000 compounds, 0.69% hits. LMP1-induced NF-kappaB luciferase reporter cells, luminescence. inhibition, % at 12.5 µM; in the data active = inhibition above about 41%; inconclusive = no clear call, values can overlap the other calls;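 note: 0% = neutral control wells and 100% = reference inhibitor control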
# Shn3 inh set2 = reduces Shn3 3'UTR luciferase signal in osteoblasts; 360,000 compounds, 0.52% hits; Clone20 osteoblast Shn3 3'UTR firefly luciferase, 24 h; inhibition, % at 12.5 µM;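 active = mean inhibition of at least 75% with every replicate also reaching 75%; inconclusive = mean inhibition at least 75% but some replicate below; inactive = mean inhibition below 75%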;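 note: 0% = median of neutral control wells and 100% = pilot-screen positive control compound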
# MITF TRPM1 inh = inhibitors of MITF-driven TRPM1 promoter in melanoma cells. SK-MEL-5 TRPM1 promoter luciferase, 24 h. inhibition, % at 12.5 µM. 330,000 compounds, 0.83% hits. AID 488899;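 active = mean inhibition across replicates of 60% or more, whatever share of single replicates reaches that level; inconclusive = some that reach 60%, reason not given; inactive = mean inhibition across replicates below 60%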
# * marks the source's active call; other numbers are inactive results; u = inconclusive; x = not tested or not shown. This is a sample that favours compounds with a hit; in the whole collection about 2.2% have one here.
SMILES,LGR2 antag,PAX8 reporter,EWS-Fli block,LMP1 NFkB inh,Shn3 inh set2,MITF TRPM1 inh
Cc1occc1-c1n[nH]c(=S)n1-c1ccccc1,-2.8,16.0,14.2,3.0,5.1,3.1
CCOc1ccccc1-n1c(CN2CCN(C(=O)c3ccco3)CC2)nc2ccccc2c1=O,x,x,x,-0.9,1.6,80.3*
Oc1ccc(Oc2ccc3c(C(F)(F)F)cc(C(F)(F)F)nc3n2)cc1,x,6.6,x,47.7*,26.2,55.2
CC(=O)NCCC1CCCCN1Cc1nc(Cc2cccc(C(F)(F)F)c2)no1 (stereo unspecified),7.1,-1.8,5.6,0.6,25.1,8.1
CC(C)(C)OC(=O)NCCCC[C@H](NC(=O)c1[nH]cnc1C(=O)N[C@@H](Cc1ccccc1)C(=O)OC(C)(C)C)C(=O)OC(C)(C)C,12.7,104.1*,34.8,-21.4,2.1,42.3
COc1ccc(S(=O)(=O)N(C)C[C@H]2Oc3c(NS(=O)(=O)c4cccs4)cccc3C(=O)N([C@@H](C)CO)C[C@@H]2C)cc1,-9.9,-13.7,x,x,x,x
CCN1CCN(Cc2ccc(NC(=O)c3cc(NC(=O)c4cc(C)on4)cc(OC)c3)cc2C(F)(F)F)CC1,-1.7,11.7,9.7,-6.9,-8.8,49.5
O=C(NCC[C@H]1CC[C@H](NC(=O)c2cccnc2)[C@H](CO)O1)Nc1ccc(Cl)cc1,1.1,-26.9,-50.4,x,x,x
O=C(Nc1ccccc1C(=O)Nc1nnc(C(F)(F)F)s1)c1ccccc1Cl,24.7,63.3*,16.9,36.7,38.9,17.3
CCOC(=O)N1CCN(C(=O)/C(=C/c2cccc3ccccc23)NC(=O)c2ccc(OC)c(OC)c2)CC1,-7.2,71.6*,4.9,1.2,15.0,10.2
O=C(CNc1cccc2ccccc12)N/N=C/C(Br)=C/c1ccccc1,x,x,x,-7.3,90.5*,9.6
CN1C(=O)c2cc(NS(=O)(=O)c3ccc(Cl)cc3)ccc2OC[C@@H]2O[C@@H](CC(=O)N3CCc4ccccc4C3)CC[C@@H]21,5.9,37.6,16.6,x,x,x
CC1=NOC(=O)/C1=C\c1ccc(-c2cccc(Cl)c2)o1,x,x,x,-5.5,81.5,76.1*
Cc1cc(C)cc(N=c2c([N+](=O)[O-])nn(-c3ccc4c(c3)OCCO4)n2O)c1,-3.2,99.9*,-7.5,16.0,-7.3,7.1
CCC(=O)N1C[C@H](C)[C@@H](OC)CN(C)C(=O)c2ccc(NC(=O)C3CCOCC3)cc2OC[C@@H]1C,13.5,-34.9,-1.5,x,x,x
CNc1ccc(Br)cc(C(=O)/C=C/c2cccc(Cl)c2Cl)c1=O,23.0,3.8,47.9,u,-1.2,80.6*
COC(=O)C1=C(C)N(Cc2cccc(C(F)(F)F)c2)C(=NCC2CC2)NC1c1cccc(C(F)(F)F)c1 (stereo unspecified),45.9,89.4*,45.1,x,x,x
CC(=O)N1N=C(c2ccc(NS(=O)(=O)c3ccccc3)cc2)CC1c1ccco1 (stereo unspecified),17.4,27.0,54.5*,18.2,14.1,9.3
O=C(C[C@H]1CC[C@H](NS(=O)(=O)c2ccc(F)cc2)[C@H](CO)O1)N1CCC(Cc2ccccc2)CC1,2.6,0.0,3.3,x,x,x
C[C@@H]1CCCCO[C@@H](CN(C)CC2CC2)[C@H](C)CN([C@@H](C)CO)C(=O)c2cc(NC(=O)Nc3ccc(C(F)(F)F)cc3)ccc2O1,9.4,23.1,5.6,x,x,x
COc1ccc(NC(=O)c2ccc(-c3ccccc3)cc2)cc1S(=O)(=O)N1CCOCC1,15.1,40.5,11.4,51.4*,58.3,43.0
COc1ccc(NC(=O)Nc2ccc3c(c2)C(=O)N([C@@H](C)CO)C[C@@H](C)[C@@H](CN(C)C(=O)Cc2ccccc2)OCCCC[C@@H](C)O3)cc1,12.1,33.9,2.8,x,x,x
COc1ccc(CN(C)C[C@@H]2OCCCC[C@H](C)Oc3ccc(NC(=O)Nc4ccc(C(F)(F)F)cc4)cc3C(=O)N([C@H](C)CO)C[C@@H]2C)cc1,x,107.8*,70.8*,x,x,x
O=C(CN1C(=O)c2ccccc2S1(=O)=O)c1ccc(F)c(F)c1,64.6*,63.6*,35.1,46.3*,35.4,11.7
CCC(=O)N1C[C@H](C)[C@H](OC)CN(C)C(=O)c2cc(NC(=O)CC(F)(F)F)ccc2OC[C@H]1C,5.5,-6.7,x,x,x,x
SMILES,LGR2 antag,PAX8 reporter,EWS-Fli block,LMP1 NFkB inh,Shn3 inh set2,MITF TRPM1 inh
C[C@H](CO)N1C[C@H](C)[C@@H](CN(C)C(=O)C2CC2)Oc2cc(C3=CCCC3)ccc2S1(=O)=O,0.3,x,-4.5,x,x,x
C[C@H]1CCCCO[C@@H](CN(C)S(=O)(=O)c2ccccc2)[C@@H](C)CN([C@@H](C)CO)C(=O)c2cc(NC(=O)NC3CCCCC3)ccc2O1,13.8,69.1*,14.1,x,x,x
N/C(=N\OC(=O)Nc1ccccc1)c1ncc([N+](=O)[O-])s1,-23.6,42.1,17.2,-31.8,-0.5,68.5*
CC(C)(C)OC(=O)NCCCC[C@H](NC(=O)c1[nH]cnc1C(=O)Nc1ccc(CNC(=O)OC(C)(C)C)cc1)C(=O)OC(C)(C)C,24.9,110.0*,38.8,x,x,x
CS(=O)(=O)c1sc(C#N)c2c1C(=O)CC(c1ccccc1)C2 (stereo unspecified),58.0*,131.1*,42.2,23.9,45.9,87.2*
CCS(=O)(=O)Nc1ccc2c(c1)C(=O)N(C)C[C@H](OC)[C@H](C)CN(CC1CCCC1)[C@@H](C)CO2,-6.2,-6.4,8.2,x,x,x
O=C(Nc1ccc(F)cc1)N1CCCCN2[C@@H](CO)[C@@H](c3ccc(C#Cc4ccccc4)cc3)[C@@H]2C1,-6.3,77.4*,62.6*,x,x,x
CCN=C1NN=C(c2cc(C)n(CCc3ccccc3)c2C)CS1,-5.6,-13.5,-51.2,-9.1,-61.0,-9.3
C=C1CC2(OC1=O)c1ccccc1CCc1ccccc12,75.9*,71.3*,52.2*,26.7,100.5*,107.8*
O=S1(=O)c2ccc(Br)cc2OC(COCc2ccccc2)CN1Cc1ccccc1 (stereo unspecified),6.1,1.9,-10.7,2.6,19.4,-9.2
C[C@@H](NC(=O)C[C@H]1CC[C@H]2[C@@H](COC[C@H](O)CN2Cc2cc(F)ccc2F)O1)c1ccccc1,15.0,6.7,2.7,x,x,x
C[C@@]12C(=O)Nc3cc(F)ccc3C(=O)N1[C@H]1c3cc(Br)ccc3OC[C@@H]1[C@@H]2c1ccccc1,-2.3,-2.1,49.8,2.5,13.1,9.6
COc1ccccc1NC(=O)N1CCCCN2[C@H](CO)[C@H](c3ccc(-c4cccc(F)c4)cc3)[C@H]2C1,12.8,58.1,34.9,x,x,x
COc1cccc(Cn2c(NCc3ccco3)nc3c2c(=O)n(C)c(=O)n3C)c1,x,18.8,x,x,x,x
C[C@H]1CN([C@@H](C)CO)S(=O)(=O)c2ccc(C3=CCCCC3)cc2O[C@@H]1CN(C)C(=O)Cc1ccncc1,0.1,-15.2,8.9,x,x,x
N#Cc1ccc(-c2ccc(OCC(=O)Nc3cccnc3)cc2)cc1,-5.5,-12.5,x,-2.4,88.9*,-12.4
c1ccc(-c2cccc(-c3ccccn3)n2)nc1,-42.7,x,13.2,52.9*,87.6*,52.5
CCCCC1Cc2[nH]c(=S)[nH]c(=O)c2C(c2ccc(Cl)cc2)O1 (stereo unspecified),-12.8,-9.8,7.0,x,22.1,x
O=C1CN(S(=O)(=O)Cc2ccccc2)C[C@H]2[C@@H](c3ccc(C#Cc4ccc(F)cc4)cc3)[C@@H](CO)N12,-6.0,-0.2,5.7,x,x,x
Cc1ccc(C(=O)/C=C/C(=O)c2ccc(C)cc2)cc1,-28.0,-7.9,11.5,45.0*,37.9,49.9
CN(Cc1ccccc1)CC(O)COc1ccc(CNCCc2cccnc2)cc1 (stereo unspecified),-2.1,8.5,-2.2,-6.2,-16.2,-20.6
C[C@@H]1CCCCO[C@@H](CN(C)C(=O)NC2CCCCC2)[C@@H](C)CN([C@H](C)CO)C(=O)c2cc(NC(=O)Nc3ccc4c(c3)OCO4)ccc2O1,9.1,-22.0,-9.4,x,x,x
